FBW7 act = FBW7 E3 ligase activators, primary screen, biochemical, AlphaScreen, human. F-box/WD repeat-containing protein 7 (Homo sapiens), Q969H0. AlphaScreen FBW7–phospho-cyclin E peptide binding, activator screen. normalized activity (activation), % at 26.1 µM. 650,000 tested, 0.13% active; in the data active means normalized activity above about 1.9%;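 further: purified mutant Fbw7 with reduced substrate affinity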
Target sequence (Q969H0 whole entry, looked up): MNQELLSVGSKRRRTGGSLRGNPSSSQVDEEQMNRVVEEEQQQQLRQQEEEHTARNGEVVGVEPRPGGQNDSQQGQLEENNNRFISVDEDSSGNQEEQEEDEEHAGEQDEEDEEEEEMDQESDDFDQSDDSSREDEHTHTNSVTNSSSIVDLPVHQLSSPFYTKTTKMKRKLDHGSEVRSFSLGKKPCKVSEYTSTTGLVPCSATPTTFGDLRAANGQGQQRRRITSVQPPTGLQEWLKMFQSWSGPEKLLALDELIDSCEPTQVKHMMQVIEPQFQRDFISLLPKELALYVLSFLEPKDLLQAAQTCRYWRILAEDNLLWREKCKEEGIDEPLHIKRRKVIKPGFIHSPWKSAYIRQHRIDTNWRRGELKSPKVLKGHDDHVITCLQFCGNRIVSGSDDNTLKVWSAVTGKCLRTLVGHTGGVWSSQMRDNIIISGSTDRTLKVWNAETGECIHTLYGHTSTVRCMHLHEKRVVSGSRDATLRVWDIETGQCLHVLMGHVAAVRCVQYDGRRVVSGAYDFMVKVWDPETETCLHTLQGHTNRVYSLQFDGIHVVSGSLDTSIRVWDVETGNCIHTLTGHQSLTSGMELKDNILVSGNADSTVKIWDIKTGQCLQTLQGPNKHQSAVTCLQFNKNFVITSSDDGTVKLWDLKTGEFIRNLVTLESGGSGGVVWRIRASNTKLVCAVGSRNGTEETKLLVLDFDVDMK
MITF inh = MITF inhibitors, primary screen, biochemical, AlphaScreen, human; Microphthalmia-associated transcription factor (Homo sapiens), O75030; AlphaScreen MITF homodimerization, bead proximity signal; inhibition, % at 2.6 µM; 650,000 tested, 0.91% active; AID 1259374, 2018; in the data active means inhibition above about 50%;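 further: 0% = vehicle wells with protein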
TEAD-YAP block = TEAD-YAP interaction inhibition, primary screen, TEAD-YAP interaction inhibitor project, luminescence, HEK-TIYL cells | 640,000 tested, 1.4% active | inhibition, % at 9.12 µM | AID 1259422, 2018 | TEAD-Gal4/YAP UAS-luciferase luminescence; in the data active means inhibition above about 32%;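 further: 0% = median of test compound wells and 100% = reference inhibitor wells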
GPR151 activ = activators of human GPR151, primary screen, cell-based, PathHunter beta-arrestin, luminescence; G-protein coupled receptor 151 (Homo sapiens), Q8TDV0; PathHunter beta-arrestin GPR151 cells; activation, % at 11.2 µM; 650,000 tested, 1% active; AID 1508602, 2020; in the data active means activation above about 4.9%;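 further: 0% = median of compound wells and 100% = cells with positive control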
* marks the source's active call; other numbers are inactive results. Most compounds without a hit are left out; they make up all but 3.5% or so of the library.

SMILES | FBW7 act | MITF inh | TEAD-YAP block | GPR151 activ
COc1ccc(/C=N/Nc2ncnc3nc[nH]c23)cc1 | 0 | 11 | 58* | -2
Brc1ccc(Oc2ccc(Oc3ccc(Br)cc3)cc2)cc1 | 0 | -1 | 3 | 0
COc1ccc(-c2nc3ccccc3c(=O)n2NCc2cccc(Oc3ccccc3)c2)cc1 | 0 | 0 | 78* | 0
O=C(O)CCc1ccc(-c2ccc(Br)cc2)o1 | 0 | 56* | -4 | -2
O=C(CCl)Nc1c(C(O)(C(F)(F)F)C(F)(F)F)ccc2ccccc12 | 0 | 0 | 12 | 2
CCOC(=O)C1=C(O)/C(=C/c2ccc(N(C)C)cc2)SC1=Nc1ccc(F)cc1 | 0 | -13 | 6 | 0
O=C(O)c1ccc2c(c1)C(=O)N(c1ccccc1[N+](=O)[O-])C2=O | 1 | 12 | 6 | 2
Cc1ccc(CCC(=O)Nc2ncc(Cc3ccc(Cl)cc3)s2)o1 | 0 | 1 | 57* | 4
O=[N+]([O-])c1cc(O)c2ncccc2c1 | 0 | 103* | 21 | -2
Cn1ccc(CC(=O)N2CCc3ccc(NC(=O)c4ccccc4Cl)cc3C2)c1 | 0 | 1 | 43* | 0
CSC1SC[C@H]2C(=O)N(C)[C@@H](C(C)C)C(=O)OC[C@@H](NC(=O)c3cnc4ccccc4n3)C(=O)N[C@@H](C)C(=O)N(C)[C@H]1C(=O)N(C)[C@@H](C(C)C)C(=O)OC[C@@H](NC(=O)c1cnc3ccccc3n1)C(=O)N[C@@H](C)C(=O)N2C (stereo partly drawn) | 0 | -6 | 96* | 1
Brc1cc(Br)c2c(c1)C=C1CCCCCC1(N1CCOCC1)O2 (stereo not drawn) | 0 | -5 | -11 | 0
CCOc1cc(C2CC(=O)NC3=C2C(=O)CC(c2ccc(OC)cc2)C3)cc(Cl)c1O (stereo not drawn) | 0 | 2 | 5 | -1
CC1Cc2ccccc2N1C(=O)CSc1nnc(Cc2cccs2)n1C (stereo not drawn) | 0 | -4 | 47* | 0
CCOc1ccc(S(=O)(=O)Nc2cc([N+](=O)[O-])ccc2OC)cc1 | 0 | 10 | 51* | 2
O=C(NC(c1ccccc1)c1ccccc1)c1ccccc1Br | 0 | 13 | -1 | 0
Cc1ccc(C(=O)O/N=C(\N)c2ccccn2)c(C)c1 | 0 | -4 | 90* | -10
COc1ccc(CCNC(=O)c2cn(-c3ccc(F)cc3F)c(=O)c3ccccc23)cc1OC | 0 | 5 | 0 | 0
COc1ccc([N+](=O)[O-])cc1NC(=O)c1ccc(C(C)(C)C)cc1 | 0 | 16 | 9 | 0
N#C/C(=C(/O)COc1ccccc1)c1nnc2n1CCCCC2 | 0 | -5 | 2 | -1
CN(C)CCNC(=O)Nc1ccccc1 | 0 | -12 | -4 | 1
COC(=O)c1ccccc1NC(=O)Nc1ccc(N2CCOCC2)c2nonc12 | 0 | 0 | 0 | 2
c1cn(-c2ccc(Nc3nc(NCCN4CCOCC4)c4ncn(-c5ccsc5)c4n3)cc2)cn1 | 0 | -5 | 46* | 1
CC(=O)N1N=C(c2cccc(Br)c2)OC1c1ccc(C)cc1 (stereo not drawn) | 0 | 0 | 14 | 1
O=C(/C=C\Nc1ccc2c(c1)OCO2)c1ccccc1 | 0 | 2 | 74* | 0
SMILES | FBW7 act | MITF inh | TEAD-YAP block | GPR151 activ
CC(Cl)C(=O)Nc1c2c(nn1C(C)(C)C)CSC2 (stereo not drawn) | 0 | 18 | -7 | 0
COC(=O)CSC1=C(C#N)C(c2ccc(C)o2)CC(=O)N1 (stereo not drawn) | 0 | 7 | 56* | 1
CC(C)n1c(CN(C)Cc2ccccc2)nc2c1c(=O)n(C)c(=O)n2C | 0 | 7 | 50* | 2
O=C(c1ccc2c(c1)C(=O)N(c1ccccn1)C2=O)N1CCN(c2ccccc2Cl)CC1 | 1 | 15 | -7 | -1
CCOC(=O)C(Cc1ccc([N+](=O)[O-])cc1)N1C(=O)c2ccccc2C1=O (stereo not drawn) | 0 | 1 | 2 | 0
COc1ccccc1-c1ccnc(-n2ncc(C(=O)N(CCO)C(C)C)c2C)n1 | 0 | 9 | 2 | 0
O=S(=O)(N/N=C1\CC(c2ccccc2)Oc2ccccc21)c1ccccc1 (stereo not drawn) | 2.7* | -13 | 16 | 2
COc1ccccc1OCCN1C(=O)C(=O)c2cc(Br)ccc21 | 0 | 0 | 34* | 0
COc1cc(CC(=O)N2CCC3(CC2)OCc2cc(Cl)ccc2O3)cc(OC)c1OC | 0 | -17 | 59* | 2
CC1=CC(C)(C)N=C(Nc2nc(C)c3cc(C)cc(C)c3n2)N1 | 0 | -8 | 59* | 0
O/C(=C\c1nc2ccccc2nc1/C=C(\O)c1ccccc1)c1ccccc1 | 0 | 8 | -30 | -1
Nc1nc(-c2ccc(O)c(O)c2)cs1 | 0 | 79* | 3 | 0
CC(=O)c1c(C)nn(CC(O)COc2ccc(C(=O)c3ccc(Cl)cc3)cc2)c1C (stereo not drawn) | 0 | -23 | 40* | 1
